# Laboratory results published in the supplement of paper PMC10981050.
# Where “and” joins values, the source holds several entries; their conditions need not be identical. Equal values may be shown once. Where a name gives a salt, the structure may show the parent alone.
# What was measured:
# Test in all cases: cell viability relative to vehicle control; higher = less cytotoxic
# Conditions in all cases: 10 µM
# K562 = tested on: K562
# In short: (§1)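 Mutant clones made by CRISPR editing and their isogenic wild-type counterparts, from four leukaemia lines, were exposed to a single 10 µM dose of each library compound for 48 h. The supernatant was then removed and CellTiter-Glo luminescence was read. Viability was reported as percent of the on-plate vehicle control.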
# MARIMO = tested on: MARIMO
# In short: as §1
# MOLM14 = tested on: MOLM14
# In short: as §1
# OCI-AML2 = tested on: OCI-AML2
# In short: as §1
Structure (SMILES),cell viability (K562; SRSF2 genotype: SRSF2 P95H/wt),cell viability (K562; SRSF2 genotype: SRSF2 wt/wt),cell viability (MARIMO; SRSF2 genotype: SRSF2 P95H/wt),cell viability (MARIMO; SRSF2 genotype: SRSF2 wt/wt),cell viability (MOLM14; SRSF2 genotype: SRSF2 P95H/wt),cell viability (MOLM14; SRSF2 genotype: SRSF2 wt/wt),cell viability (OCI-AML2; SRSF2 genotype: P95H/wt),cell viability (OCI-AML2; SRSF2 genotype: wt/wt)
c1cn2cc(-c3ccc4cn[nH]c4c3)nc(Nc3ccc(N4CCOCC4)cc3)c2n1 [Entospletinib (GS-9973)],89.8% and 84.7%,95.7%,89.5%,89.9%,79%,95.6%,92.5%,85.6%
CC(O)C(O)c1cnc2nc(N)[nH]c(=O)c2n1 (stereo unspecified) [6-Biopterin],98.5% and 106%,108%,104%,107%,109%,106%,104%,104%
O=S(=O)(c1ccccc1)c1cnc2c(N3CCNCC3)cccc2c1,93.9%,94.6%,95%,95%,98.7%,100%,101%,93.2%
NC(=O)OCC(COC(N)=O)c1ccccc1 [Felbamate],93% and 95%,94.4%,81.9%,100%,93.4%,89.4%,96.5%,113%
COCCNc1cc(NC(=O)N2CCCc3cc(CN4CCN(C)CC4=O)c(C=O)nc32)ncc1C#N,94% and 103%,89.4%,96.9%,106%,100%,98.2%,112%,109%
Cc1c(-c2ccnn2C)cc(C(=O)NCc2ccc(S(C)(=O)=O)cn2)c(=O)n1-c1cccc(C(F)(F)F)c1,97.6% and 102%,100%,112%,105%,109%,106%,107%,113%
Cc1cn([C@H]2C[C@H](O)[C@@H](CO)O2)c(=O)[nH]c1=O [Thymidine],98.3% and 88%,98.2%,96.6%,102%,92.5%,99.7%,91.8%,99.9%
COc1ccc(NC(=O)c2ccc(C(=N)N(C)C)cc2)c(C(=O)Nc2ccc(Cl)cn2)c1 [Betrixaban maleate],96.1% and 95.9%,89.5%,86.5%,89.9%,99.9%,102%,81.3%,76.5%
CCCCCC1C(=O)CCC1CC(=O)OCCC (stereo unspecified) [Prohydrojasmon],100% and 102%,109%,98.6%,98.6%,95.8%,106%,110%,118%
CC(C)NCC(O)c1ccc(NS(C)(=O)=O)cc1 (stereo unspecified) [Sotalol HCl],106% and 102%,95.7%,101%,109%,104%,102%,106%,102%
CN[C@H]1CN(c2ccc3c(=O)c(C(=O)O)cn(-c4nccs4)c3n2)C[C@@H]1OC [Voreloxin (SNS-595) hydrochloride],74% and 88.4%,79.8%,20.8%,36%,21.3%,7.31%,15.6%,19.9%
O=c1oc2cc(O)ccc2c2ccc(O)cc12 [S5312 Urolithin A.cdx],98.3% and 101%,106%,99.9%,98.3%,97.4%,105%,89%,94.5%
C#C[C@]1(OC(C)=O)CC[C@H]2[C@@H]3CCC4=C[C@@H](OC(C)=O)CC[C@@H]4[C@H]3CC[C@@]21C [Ethynodiol diacetate],78.7% and 88.6%,80.7%,51.5%,46.5%,63.6%,78.8%,30.3%,36.3%
COc1ccc(C(C)=O)c(O)c1 [Paeonol (Peonol)],103% and 101%,99.5%,104%,97.9%,102%,102%,98.3%,91.5%
OCc1ccc(O[C@@H]2O[C@H](CO)[C@@H](O)[C@H](O)[C@H]2O)cc1 [Gastrodin (Gastrodine)],102% and 101%,99.8%,107%,101%,105%,104%,104%,98.3%
CC1=C(/C=C/C(C)=C/C=C/C(C)=C/C(=O)O)C(C)(C)CCC1 [All-trans Retinoic Acid (Tretinoin)],88.7% and 90.3%,93%,68.7%,73.6%,54.2%,75.3%,11.3%,37.4%
CC1(C)CCC(C)(C)c2cc(NC(=O)c3ccc(C(=O)O)cc3)ccc21 [Tamibarotene],94.1% and 91.6%,90.8%,93.1%,99.2%,88.8%,98.3%,37.4%,61.5%
Cc1nc(NC(=O)N2CCC[C@H]2C(N)=O)sc1-c1ccnc(C(C)(C)C(F)(F)F)c1 [Alpelisib (BYL719)],93.3% and 102%,90.4%,55.6%,52.6%,52.6%,65.1%,32.2%,41%
COc1cc(C=O)ccc1OC(C)=O [Acetylvanillin],99.2% and 99.9%,99.7%,104%,103%,104%,101%,98.4%,104%
CCOC(=O)N1CCC(CN(Cc2ccc(Cl)cc2)Cc2ccc([N+](=O)[O-])s2)C1 (stereo unspecified) [Stenabolic (SR9009)],56% and 70.8%,63.4%,33.5%,25.5%,45.6%,41.9%,39.1%,41.4%
CO[C@@H](C(=O)N1Cc2[nH]nc(NC(=O)c3ccc(N4CCN(C)CC4)cc3)c2C1)c1ccccc1,40.2% and 48.7%,34.3%,63.3%,69.4%,14.3%,12.9%,6.56%,19.3%

Structure (SMILES),cell viability (K562; SRSF2 genotype: SRSF2 P95H/wt),cell viability (K562; SRSF2 genotype: SRSF2 wt/wt),cell viability (MARIMO; SRSF2 genotype: SRSF2 P95H/wt),cell viability (MARIMO; SRSF2 genotype: SRSF2 wt/wt),cell viability (MOLM14; SRSF2 genotype: SRSF2 P95H/wt),cell viability (MOLM14; SRSF2 genotype: SRSF2 wt/wt),cell viability (OCI-AML2; SRSF2 genotype: P95H/wt),cell viability (OCI-AML2; SRSF2 genotype: wt/wt)
COCCCOc1ccnc(C[S+]([O-])c2nc3ccccc3[nH]2)c1C (stereo unspecified) [Rebeprazole sodium],95.2% and 93.6%,101%,104%,106%,95.6%,102%,97.4%,113%
Cc1nc(C#Cc2ccnc(Cl)c2)c(C)n1-c1ccc(OC(F)(F)F)cc1,75.6% and 89.6%,75.7%,82.7%,88.9%,78.8%,80.2%,55.7%,68.7%
CCCCS(=O)(=O)N[C@@H](Cc1ccc(OCCCCC2CCNCC2)cc1)C(=O)O [Tirofiban Hydrochloride],94.8% and 103%,96%,89.6%,104%,101%,99.6%,100%,107%
O=c1ccn(C2OC(CO)C(O)C2O)c(=O)[nH]1 (stereo unspecified),90.3% and 93.8%,99.6%,99.2%,97.5%,100%,100%,100%,95.4%
COC(=O)C1=CO[C@@H](O[C@@H]2O[C@H](CO)[C@@H](O)[C@H](O)[C@H]2O)[C@@H]2[C@H](C)O[C@@H](O)C[C@H]12 [Morroniside],93.4% and 87.6%,93%,85.3%,97.1%,88.1%,89.3%,88.8%,106%
C[Si](C)(C)CCOCn1ccc2c(-c3cn[nH]c3)ncnc21,98.4% and 99.6%,109%,98.6%,106%,95.9%,106%,100%,99%
C[n+]1ccccc1C=NO [Pralidoxime Iodide],106% and 98.4%,111%,101%,105%,99.2%,106%,105%,118%
Cc1ccccc1-c1cc(N2CCN(C)CC2)ncc1N(C)C(=O)C(C)(C)c1cc(C(F)(F)F)cc(C(F)(F)F)c1 [Netupitant],90.3% and 95.2%,94.6%,104%,93.8%,107%,98.4%,70.3%,75.3%
C/C=C/C=C/C(=O)O [Sorbic acid],92.4% and 92.8%,92.6%,90.7%,99.1%,99.3%,101%,106%,106%
CCOc1ccccc1N=Nc1c(C)[nH]n(-c2nc(-c3ccccc3)cs2)c1=O,95.7% and 103%,91.9%,101%,96.5%,97.8%,95.9%,108%,97.2%
CC1OC(OC2C(CO)OC(OCC3OC(OC(=O)C45CCC(C)(C)CC4C4=CCC6C7(C)CCC(OC8OCC(O)C(O)C8OC8OC(C)C(O)C(O)C8O)C(C)(CO)C7CCC6(C)C4(C)CC5)C(O)C(O)C3O)C(O)C2O)C(O)C(O)C1O (stereo unspecified) [Hederacoside C],101% and 93%,95.3%,96.9%,101%,97.3%,98%,93.5%,106%
Cc1c(C(=O)Nc2ccc(N3CCC(N4CCOCC4)CC3)c(C#N)c2)cnn1-c1ccc(Cl)cc1,8.99% and 14.7%,47.6%,6.27%,12.2%,11%,1.97%,8.8%,11.4%
COc1ccccc1OCC(O)COC(N)=O (stereo unspecified) [Methocarbamol (Robaxin)],99.3% and 104%,107%,94.9%,106%,109%,104%,98.4%,106%
COc1cc2nc(N(C)CCCNC(=O)C3CCCO3)nc(N)c2cc1OC (stereo unspecified) [Alfuzosin hydrochloride (Uroxatral)],97% and 98.6%,95.3%,91.3%,98.1%,96.7%,97.5%,90.7%,103%
C=CC(=O)N1CC/C(=C\c2ccc(F)c([N+](=O)[O-])c2)C(=O)/C(=C/c2ccc(F)c([N+](=O)[O-])c2)C1,2.41% and 0.35%,0.44%,0.25%,0.39%,0.29%,0.29%,0.26%,0.35%
CNS(=O)(=O)C[C@H]1CC[C@H](N(C)c2[nH]cnc3nccc2-3)CC1 [Oclacitinib maleate],95.6% and 99.2%,103%,95.5%,102%,55.9%,73%,77.5%,72.5%
CCc1c2c(nc3ccc(O)cc13)-c1cc3c(c(=O)n1C2)COC(=O)[C@]3(O)CC,10.1% and 21.4%,13.4%,5.36%,3.23%,1.02%,0.95%,0.48%,1.9%
CCCN(CCC)CCc1cccc2c1CC(=O)N2 [Ropinirole HCl],98.9% and 97.5%,95.9%,103%,100%,103%,102%,100%,89.4%
CN(C)C/C=C/C(=O)Nc1cc2c(Nc3ccc(F)c(Cl)c3)ncnc2cc1O[C@H]1CCOC1 [Afatinib (BIBW2992)],8.97% and 5.94%,6.24%,1.96%,1.37%,0.03%,0.04%,0.06%,0.13%
COC(=O)N(C)c1c(N)nc(-c2nn(Cc3ccccc3F)c3ncccc23)nc1N [Riociguat (BAY 63-2521)],89.6% and 89.1%,82.6%,85%,99%,90.2%,94%,96.3%,108%
CCCNS(=O)(=O)Nc1ncnc(OCCOc2ncc(Br)cn2)c1-c1ccc(Br)cc1 [Macitentan],104% and 105%,96.8%,100%,118%,103%,110%,102%,110%
